Measurements from PubChem BioAssay AID589 (National Center for Advancing Translational Sciences (NCATS), 2007).
Among all 59,000 compounds or so, about 6,200 (11%) were called active. Another 9% or so got no clear call; they are omitted. Cut-off read from the data, not from the text of the source: active = max dye-equivalent concentration above about 10 nM; inconclusive = mostly about 1.1 nM to 9.6 nM; inactive = weaker than that. The list comes from a sample in which actives are over-represented; it also holds similar structures and randomly drawn compounds.

experiment: qHTS Assay for Spectroscopic Profiling in 4-MU Spectral Region; details: compound autofluorescence, 340/450 nm, 4-MU equivalents; active compounds read high
Procedure, shortened: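 Intrinsic fluorescence at 340/450 nm (ex/em) was read after 15 min at room temperature in pH 8.0, 100 mM Tris. Each compound concentration expressed as 4-MU-equivalent concentration from a six-point 4-MU standard series on each plate.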

Max dye-equivalent concentration, active:
N#Cc1c2c(c(N3CCN(CCO)CC3)n3c1nc1ccccc13)CCCC2 26 nM, Cc1cccc2cc(C#N)c(N3CCCC3)nc12 42 nM, COCCn1c(=O)c(CCc2ccccc2)nc2cnc(N3CCNCC3)nc21 56 nM, CCCN(CCC)CCNC(=O)c1cc2c(C)nc3ccccc3c2o1 17 nM, COc1ccc(N2C(=O)c3cccc4cccc(c34)C2=O)nn1 160 nM, O=c1c(-c2cc(F)cc(F)c2)nc2cnc(Oc3ccccc3)nc2n1C[C@H]1CCCO1 12 nM, CCOc1ccc2nc(NCCNS(=O)(=O)c3ccccc3)c(C#N)cc2c1 110 nM, COc1ncc2nc(-c3ccc(Cl)cc3)c(=O)n(C)c2n1 27 nM, CCC(=O)N(Cc1cc2cc(OC)ccc2[nH]c1=O)c1ccccc1C 200 nM, CCNc1ncc2ncc(=O)n(CCc3ccccc3)c2n1 75 nM, Cc1cccn2c(=O)c3cc(C#N)c(=NC(=O)c4cccnc4)n(CC4CCCO4)c3nc12 (centres undefined) 3400 nM, O=C(Nc1ccc(-c2nnc(-c3ccccc3)o2)cc1)c1ccc(Br)o1 37 nM, CC(C(=O)N1CCOCC1)N1c2cccc3cccc(c23)S1(=O)=O (centres undefined) 74 nM, CCOc1cc(-c2nc3cc(C)ccn3c2NCC2CCCO2)ccc1O (centres undefined) 68 nM, CC1CCc2c(sc(NC(=O)c3ccc(Cn4cc(Br)cn4)o3)c2C(N)=O)C1 (centres undefined) 100 nM, CN(C)CCCn1c(N)c(C#N)c2nc(C#N)c(C#N)nc21 730 nM, COCCn1c(=O)c(-c2cc(F)cc(F)c2)nc2cnc(N3CCNCC3)nc21 350 nM, CC(C)OC(=O)c1cc(NC(=O)C2C3CCC(O3)C2C(=O)O)cc(C(=O)OC(C)C)c1 (centres undefined) 14 nM, COc1ccc2[nH]c(=O)c(-c3noc(-c4ccc(F)cc4)n3)cc2c1 12 nM, CCn1c(=N)c(S(=O)(=O)c2ccc(F)cc2)cc2c(=O)n3ccccc3nc21 590 nM, CCOc1ccc(-c2nnc3ccc(SC)nn23)cc1 12 nM, CC(C)CCNc1nc(N2CCCC2)c2c(c1C#N)CCN(C)C2 24 nM, COc1ccc(-c2ccc(-c3noc(-c4ccncc4)n3)c(OC)n2)cc1 17 nM

Max dye-equivalent concentration, inactive:
CCNc1nc(SCCOc2ccccc2)nc(N(C)C)n1, CCN(CC)C(=O)c1sc(NC(=O)c2ccco2)c(C#N)c1C, CCC(=O)Nc1nc(OC)cc(OC)n1, CC1CC(C)CN(CC(=O)Nc2ccc(S(N)(=O)=O)cc2)C1 (centres undefined), CCOC(=O)N1CCN(CC(=O)Nc2cc(C)nn2-c2nc3ccccc3s2)CC1, CCOc1cccc(NC(=O)CC#N)c1, CC1CCCCC1NC(=O)CSc1nnc(N)s1 (centres undefined), Cc1cc(C)c2cc(CN(Cc3cccs3)Cc3nnnn3CC3CCCO3)c(=O)[nH]c2c1 (centres undefined), Cn1c(=O)c2c(nc(CN3CCOCC3)n2Cc2ccccc2)n(C)c1=O, COCc1nc2ccccc2n1Cc1ccccc1Br, Cc1nc(C)c(C(=O)Nc2ccc(C)c(F)c2)o1, Cc1nnc(SCC(=O)NCc2cccs2)[nH]c1=O, CN(C)CCNC(CC(=O)Nc1ccc(Cl)c(Cl)c1)C(=O)O (centres undefined), COC(=O)c1[nH]c2ccccc2c1NC(=O)CN1CCCc2ccccc21, COc1ccc(C(=O)NC(=O)CSc2nnc(-c3ccco3)n2-c2ccccc2)cc1, Cc1cc(C)nc(NC2=NCC(=O)N2c2ccc(Cl)cc2)n1, Cc1ccc(C(=O)COc2cccc(NC(=O)c3ccco3)c2)cc1, CCCC(NC(=O)c1ccccc1)c1nc2ccccc2n1Cc1ccc(C(=O)OC)o1 (centres undefined), CCOC(=O)CSc1nnc(-c2ccco2)n1C, CCC(c1nnnn1Cc1ccco1)N(CCc1ccccc1)Cc1cc2ccc(OC)cc2[nH]c1=O (centres undefined), CCCc1nc(-c2ccccc2O)n(-c2ccccc2)n1, O=C(NCc1ccc2c(c1)OCO2)c1ccc2c(c1)C(=O)N(CC1CCCO1)C2=O (centres undefined), O=C(Cn1c(=O)sc2ccccc21)Nc1ccc2c(c1)OCCO2, Cc1ccc(S(=O)(=O)N2CCC(C(=O)OCC(=O)N3CC(=O)Nc4ccccc43)CC2)cc1, O=C(Oc1ccc2c(c1)CCC2)N1CCOCC1, O=C(c1ccco1)N1CCC[C@@]2(CCN(c3ccccc3)C2)C1, COC(=O)c1ccc(C2NC(=O)NC(C)=C2C(=O)N(C)C)cc1 (centres undefined), CC1CCCC(NC(=O)CSc2nccn2C)C1C (centres undefined), COc1ccccc1-n1cnc2cc(C(=O)NCC3CCCO3)ccc21 (centres undefined), Cc1cc(C)nc(N(C#N)CC(=O)Nc2ccccc2)n1, COC(=O)Nc1ncc(CN2C(=O)c3ccccc3C2=O)s1, O=C(O)C1CCCN1S(=O)(=O)c1ccc2c(c1)CCC2 (centres undefined), O=C(Cn1c(=O)n(Cc2ccco2)c(=O)c2ccccc21)NCC1CCCO1 (centres undefined), c1ccc(CCN2CN=C(Nc3nc4ccccc4o3)NC2)cc1, CCOC(=O)c1c(NC(=O)CCC(=O)NCc2ccco2)sc2c1CCCC2, CCOc1cc(C)c(Cl)cc1S(=O)(=O)n1nnc2ccccc21, Cc1ccc(S(=O)(=O)N2CCCC2C(=O)NCc2ccco2)cc1 (centres undefined), Cc1ccccc1NC(=O)c1ccccc1, CCc1nnc(NS(=O)(=O)c2ccc(NS(=O)(=O)c3ccccc3)cc2)s1, CC(=O)c1ccc(N2C(=NC(=O)C(C)C)SC3CS(=O)(=O)CC32)cc1 (centres undefined), Fc1cc(F)c2nc(N3CCOCC3)sc2c1, Cn1c(=O)c2c(ncn2CC(=O)N2CCN(c3ccccc3)CC2)n(C)c1=O, Cc1nc2ccccc2c(=O)n1CCCn1ccnc1, CC(C)(C)NCC[C@@H](O)c1cc(C(F)(F)F)nc2c(C(F)(F)F)cccc12, O=C(c1ccco1)N1CCC2(CC1)CCN(c1ncccn1)CC2, CN(CC(=O)NC1CCCCC1)S(=O)(=O)c1ccc(Br)s1, COc1ccc(O)c(C(=O)c2cnc3onc(C(C)C)c3c2)c1, COc1ccccc1CNc1nc(-c2c(C)noc2C)nc2ccccc12, O=C1CC(Cc2ccccc2)C(=O)N1c1ccc(Cl)cn1 (centres undefined), CC(C)CCNC(=O)CN(C(=O)Cn1nnc(-c2ccc(F)cc2)n1)C1CCCC1, O=c1[nH]c(-c2cccs2)nc2ccccc12, N#Cc1cccc(NC(=O)CCC2CCCC2)c1, CC1CC(c2ccccc2)n2nc(NC(=O)c3cccs3)nc2N1 (centres undefined), CC1Oc2ccccc2N(Cc2cccnc2)C1=O (centres undefined), O=S(=O)(O)c1ccc(O)c2ncccc12.O=S(=O)(O)c1ccc(O)c2ncccc12.[Zn], COc1ccc2c(c1)CCc1c(C(=O)Nc3c(C)n(C)n(-c4ccccc4)c3=O)noc1-2, CCCn1c(=O)c2[nH]c(-c3ccc(OCC(=O)NCCN)cc3)nc2n(CCC)c1=O, O=C(c1cccc2ccccc12)N1CCN(c2ccccc2F)CC1, CN(C(=O)c1ccno1)c1nnc(-c2cccnc2)s1, Cc1ccc(C(=O)CSc2nnc(Cn3nnc4ccccc43)n2C)cc1, O=C(Nc1ccc(Cl)cc1)c1ccsn1, COc1ccc(CNc2ncncc2-c2ccccc2OC)c(OC)c1, Cc1ccc(C(CC(=O)O)Nc2nc(N3CCCCC3)nc(N3CCCCC3)n2)cc1 (centres undefined), CS(=O)(=O)N(CC(=O)N1CCN(c2cccc(Cl)c2)CC1)c1ccccc1, O=C(CSc1nnc(-c2ccco2)n1Cc1ccccc1)NC(=O)NCc1ccco1, COc1ccc(OC)c(CNC(=O)C2CCCN(c3nc4ccccc4o3)C2)c1 (centres undefined), O=C1C2(c3ccccc3)CN(CCCO)CC1(c1ccccc1)CN(CCCO)C2, CCc1c(C)nc(N)n2c(SCC(=O)N3CCN(c4ccccc4)CC3)nnc12, O=C(NCCN=C1NS(=O)(=O)c2ccccc21)c1ccc(S(=O)(=O)N2CCOCC2)cc1, C=CCOc1ccc(/C=N/n2cncn2)cc1OC, CCOc1cccc(-c2nnc3sc(COc4ccc(OC)cc4)nn23)c1, CC(C)NS(=O)(=O)c1ccc(CCC(=O)N2CCOCC2)cc1, Cc1nn(-c2ccccc2)c(C)c1C(=O)OCC(=O)NC(=O)NC1CCCCC1, CC(=O)c1cc(C#N)c(SCC(=O)C(C)(C)C)nc1C, O=C(Cn1[nH]c(=O)c2ccccc2c1=O)Nc1cccc(-c2nnc3n2CCCCC3)c1, COc1ccc(-c2csc(N3CCN(Cc4ccc5c(c4)OCO5)CC3)n2)cc1, CC(C)(O/N=C(\C(=O)N[C@@H]1C(=O)N2C(C(=O)[O-])=C(C[n+]3ccccc3)CS[C@@H]12)c1csc(N)n1)C(=O)O, O=S(=O)(Nc1ccccc1N1CCOCC1)c1ccc(Cl)s1, c1ccc(CCc2nc(-c3ccncc3)no2)cc1, CC(=O)OCc1cc(=O)n(C)c(=O)n1C, CCOc1ccc(N=NS(=O)(=O)O)cc1, O=C(c1csnn1)N1CCC2(CC1)CN(c1ncccn1)C2, COc1c(C)cccc1C(=O)Nc1cc(Cl)ccc1N1CCOCC1, Cc1nc(NC(=O)C23CCC(C)(C(=O)O2)C3(C)C)sc1C (centres undefined), CC(=O)N1CCN(CCN=CC2=C(O)CC(C)(C)CC2=O)CC1, COc1ccc(-n2c(C)nc3c(cnn3-c3ccccc3)c2=O)cc1
